Measurements taken from ChEMBL document CHEMBL1961873, “Compounds: GSK PKIS; Assays: Nanosyn kinase panel” (2012).

These molecules were tested against T1, cAMP-dependent protein kinase catalytic subunit PRKX (Homo sapiens) (UniProt P51817). Settings: at 0.1 µM.
T1 sequence (whole entry): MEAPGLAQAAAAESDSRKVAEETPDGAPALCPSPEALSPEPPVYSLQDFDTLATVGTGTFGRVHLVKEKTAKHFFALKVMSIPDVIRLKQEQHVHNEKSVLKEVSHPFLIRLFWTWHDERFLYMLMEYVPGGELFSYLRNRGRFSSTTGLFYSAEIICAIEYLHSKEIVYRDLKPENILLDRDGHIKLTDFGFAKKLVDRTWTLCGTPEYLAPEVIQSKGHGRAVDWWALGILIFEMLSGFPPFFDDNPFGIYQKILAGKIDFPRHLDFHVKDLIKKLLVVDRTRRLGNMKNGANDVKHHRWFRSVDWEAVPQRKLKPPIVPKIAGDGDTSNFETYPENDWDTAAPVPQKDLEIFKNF

Point of comparison: `NS(=O)(=O)c1ccc(N/N=C2\C(=O)Nc3ccc(C(=O)NCCCn4ccnc4)cc32)cc1`, inhibition 3.32%. Against it:
- NC(=O)Cc1ccccc1Oc1nccc(-c2c(-c3ccc(F)cc3)ncn2C2CCNCC2)n1 — lower, -0.25%
- C[C@@H](Oc1cc(-n2cnc3ccc(OC4CCN(C)CC4)cc32)sc1C(N)=O)c1ccccc1Cl — lower, 2.2%
- NS(=O)(=O)c1ccc(N/N=C2\C(=O)Nc3ccc(-c4cnco4)cc32)cc1 — lower, 1.53%
- NS(=O)(=O)c1ccc(Nc2cc(-c3ccc(O)c(F)c3)n[nH]2)cc1 — lower, -0.97%
- CCS(=O)(=O)c1ccc(OC)c(Nc2ncc(-c3ccccc3Cl)o2)c1 — lower, 0.64%
- COc1cc(Nc2ncc3c(C)nc(-c4cccc(C(F)(F)F)c4)n3n2)cc(OC)c1OC — lower, 3%
- Cc1ccc(C(=O)NC2CCC2)cc1-c1ccc(C(=O)NCC2CC2)cc1 — lower, 1.55%
- C[C@@H](Oc1cc(-n2cnc3ccc(OCC4CCN(C)CC4)cc32)sc1C(N)=O)c1ccccc1Cl — lower, 1.81%
- Fc1ccc(-c2ncn(C3CCNCC3)c2-c2ccnc(Oc3ccc4c(c3)OCO4)n2)cc1 — lower, 1.9%
- CCS(=O)(=O)c1ccc(OC)c(Nc2ncc(-c3cccc(-c4ccccc4F)c3)o2)c1 — lower, 0.93%
- CN(c1ccc(NC(=O)Nc2c(Cl)cccc2Cl)cc1)c1ccnc(Nc2cccc(CS(C)(=O)=O)c2)n1 — lower, 1.96%
- O=C(NCC1CC1)c1ccc(-c2cccc(C(=O)NC3CC3)c2)cc1 — lower, 0.49%
- COc1ccc2cc(-c3c(-c4ccncc4)nc(-c4ccc(S(C)(=O)=O)cc4C)n3C)ccc2c1 — higher, 5.93%
- NC(=O)c1ccc(Oc2nccc(-c3c(-c4ccc(F)cc4)ncn3C3CCNCC3)n2)cc1 — higher, 3.5%
- Nc1nccc(-c2c(-c3ccc(F)cc3)ncn2C2CCC(O)CC2)n1 (stereo not drawn) — lower, -0.76%
- COc1cc2ncn(-c3cc(OCCc4ccccc4)c(C(N)=O)s3)c2cc1OC — lower, 0.24%
- Cc1ccc(NC(=O)c2ccoc2)cc1-c1ccc(C(=O)NCC2CC2)cc1 — lower, 1.5%
- COc1cc(Nc2ncc(-c3ccccc3)o2)cc(OC)c1OC — lower, 0.22%
- O=C(Nc1n[nH]c2nc(-c3ccc(O)cc3)c(Br)cc12)C1CC1 — lower, 3.04%
- CCc1nccc2c1nc(-c1nonc1N)n2CC — lower, -0.13%
- COc1ccc(C2=C(N3CCc4ccccc43)C(=O)NC2=O)cc1 — lower, 2.47%
- COc1ccc(-c2ccc3c(NC(=O)C4CC4)n[nH]c3n2)cc1 — lower, 1.66%
- COc1cc2ncn(-c3cc(OCc4ccccc4C(F)(F)F)c(C(C)=O)s3)c2cc1OC — lower, 0.6%
- Fc1ccc(-c2ncn(C3CCNCC3)c2-c2ccnc(Oc3ccc(Oc4ccccc4)cc3)n2)cc1 — lower, 2.43%
- COc1cc2ncn(-c3cc(OCc4cccs4)c(C(N)=O)s3)c2cc1OC — lower, 3.18%
- O=C(Nc1ccc(Oc2ccc3[nH]c(NC(=O)c4ccccc4)nc3c2)cc1)Nc1cc(C(F)(F)F)ccc1F — lower, 1.55%
- Fc1ccc(-c2nc3n(c2-c2ccncc2)CCS3)cc1 — lower, 1.54%
- Fc1ccc(-c2ncn(C3CCNCC3)c2-c2ccnc(Oc3ccc(F)c(F)c3)n2)cc1 — lower, 1.98%
- COc1cccc(/C=N/Nc2ncnc3c2cnn3-c2cccc(OC)c2)c1 — lower, 0.44%
- C/C(Nc1ccc(S(N)(=O)=O)cc1)=C1/C(=O)Nc2ccccc21 — lower, 1.97%
- CN(C)CCOc1ccc(-c2cc(-c3ccc4c(c3)CCC4=NO)c(-c3ccncc3)o2)cc1 — lower, -0.21%
- COc1ccc2cc(-c3c(-c4ccncc4)nc(-c4ccc([S+](C)[O-])cc4C)n3C)ccc2c1 (stereo not drawn) — lower, 0.49%
- FC(F)(F)c1cccc(Nc2nccc(-c3cnn4nc(-c5ccccc5)ccc34)n2)c1 — lower, 1.18%

These molecules were tested against T1, cAMP-dependent protein kinase catalytic subunit PRKX (Homo sapiens). Settings: at 1 µM.

Point of comparison: `CCS(=O)(=O)c1ccc(OC)c(Nc2ncc(-c3cccc(-c4ccccc4F)c3)o2)c1`, inhibition 0.98%. Against it:
- NC(=O)Cc1ccccc1Oc1nccc(-c2c(-c3ccc(F)cc3)ncn2C2CCNCC2)n1 — lower, -1.31%
- C[C@@H](Oc1cc(-n2cnc3ccc(OC4CCN(C)CC4)cc32)sc1C(N)=O)c1ccccc1Cl — lower, -1.84%
- NS(=O)(=O)c1ccc(N/N=C2\C(=O)Nc3ccc(-c4cnco4)cc32)cc1 — higher, 1.83%
- NS(=O)(=O)c1ccc(Nc2cc(-c3ccc(O)c(F)c3)n[nH]2)cc1 — lower, -1.36%
- CCS(=O)(=O)c1ccc(OC)c(Nc2ncc(-c3ccccc3Cl)o2)c1 — lower, 0.38%
- COc1cc(Nc2ncc3c(C)nc(-c4cccc(C(F)(F)F)c4)n3n2)cc(OC)c1OC — higher, 7.31%
- Cc1ccc(C(=O)NC2CCC2)cc1-c1ccc(C(=O)NCC2CC2)cc1 — lower, -0.61%
- C[C@@H](Oc1cc(-n2cnc3ccc(OCC4CCN(C)CC4)cc32)sc1C(N)=O)c1ccccc1Cl — lower, -4.06%
- Fc1ccc(-c2ncn(C3CCNCC3)c2-c2ccnc(Oc3ccc4c(c3)OCO4)n2)cc1 — higher, 2.4%
- CN(c1ccc(NC(=O)Nc2c(Cl)cccc2Cl)cc1)c1ccnc(Nc2cccc(CS(C)(=O)=O)c2)n1 — higher, 3.64%
- O=C(NCC1CC1)c1ccc(-c2cccc(C(=O)NC3CC3)c2)cc1 — lower, -0.06%
- COc1ccc2cc(-c3c(-c4ccncc4)nc(-c4ccc(S(C)(=O)=O)cc4C)n3C)ccc2c1 — higher, 12.1%
- NC(=O)c1ccc(Oc2nccc(-c3c(-c4ccc(F)cc4)ncn3C3CCNCC3)n2)cc1 — higher, 3.99%
- Nc1nccc(-c2c(-c3ccc(F)cc3)ncn2C2CCC(O)CC2)n1 (stereo not drawn) — lower, -0.96%
- COc1cc2ncn(-c3cc(OCCc4ccccc4)c(C(N)=O)s3)c2cc1OC — lower, -4.15%
- Cc1ccc(NC(=O)c2ccoc2)cc1-c1ccc(C(=O)NCC2CC2)cc1 — lower, 0.55%
- COc1cc(Nc2ncc(-c3ccccc3)o2)cc(OC)c1OC — lower, 0.75%
- O=C(Nc1n[nH]c2nc(-c3ccc(O)cc3)c(Br)cc12)C1CC1 — higher, 4.28%
- CCc1nccc2c1nc(-c1nonc1N)n2CC — lower, -0.42%
- COc1ccc(C2=C(N3CCc4ccccc43)C(=O)NC2=O)cc1 — higher, 2.49%
- COc1ccc(-c2ccc3c(NC(=O)C4CC4)n[nH]c3n2)cc1 — higher, 3.81%
- COc1cc2ncn(-c3cc(OCc4ccccc4C(F)(F)F)c(C(C)=O)s3)c2cc1OC — lower, 0.44%
- Fc1ccc(-c2ncn(C3CCNCC3)c2-c2ccnc(Oc3ccc(Oc4ccccc4)cc3)n2)cc1 — higher, 3.21%
- COc1cc2ncn(-c3cc(OCc4cccs4)c(C(N)=O)s3)c2cc1OC — lower, -3.65%
- O=C(Nc1ccc(Oc2ccc3[nH]c(NC(=O)c4ccccc4)nc3c2)cc1)Nc1cc(C(F)(F)F)ccc1F — higher, 1.09%
- Fc1ccc(-c2nc3n(c2-c2ccncc2)CCS3)cc1 — higher, 1.87%
- Fc1ccc(-c2ncn(C3CCNCC3)c2-c2ccnc(Oc3ccc(F)c(F)c3)n2)cc1 — higher, 2.55%
- COc1cccc(/C=N/Nc2ncnc3c2cnn3-c2cccc(OC)c2)c1 — higher, 1.94%
- C/C(Nc1ccc(S(N)(=O)=O)cc1)=C1/C(=O)Nc2ccccc21 — higher, 4.84%
- NS(=O)(=O)c1ccc(N/N=C2\C(=O)Nc3ccc(C(=O)NCCCn4ccnc4)cc32)cc1 — higher, 7.39%
- CN(C)CCOc1ccc(-c2cc(-c3ccc4c(c3)CCC4=NO)c(-c3ccncc3)o2)cc1 — lower, -1.72%
- COc1ccc2cc(-c3c(-c4ccncc4)nc(-c4ccc([S+](C)[O-])cc4C)n3C)ccc2c1 (stereo not drawn) — higher, 1.21%
- FC(F)(F)c1cccc(Nc2nccc(-c3cnn4nc(-c5ccccc5)ccc34)n2)c1 — lower, 0.74%
